Laboratory results as given in ChEMBL document CHEMBL1961873, “Compounds: GSK PKIS; Assays: Nanosyn kinase panel” (2012).

Target: T1, Serine/threonine-protein kinase D3 (Homo sapiens) (UniProt O94806);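 further: values are mean inhibition figures against PRKD3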
T1 sequence (whole entry): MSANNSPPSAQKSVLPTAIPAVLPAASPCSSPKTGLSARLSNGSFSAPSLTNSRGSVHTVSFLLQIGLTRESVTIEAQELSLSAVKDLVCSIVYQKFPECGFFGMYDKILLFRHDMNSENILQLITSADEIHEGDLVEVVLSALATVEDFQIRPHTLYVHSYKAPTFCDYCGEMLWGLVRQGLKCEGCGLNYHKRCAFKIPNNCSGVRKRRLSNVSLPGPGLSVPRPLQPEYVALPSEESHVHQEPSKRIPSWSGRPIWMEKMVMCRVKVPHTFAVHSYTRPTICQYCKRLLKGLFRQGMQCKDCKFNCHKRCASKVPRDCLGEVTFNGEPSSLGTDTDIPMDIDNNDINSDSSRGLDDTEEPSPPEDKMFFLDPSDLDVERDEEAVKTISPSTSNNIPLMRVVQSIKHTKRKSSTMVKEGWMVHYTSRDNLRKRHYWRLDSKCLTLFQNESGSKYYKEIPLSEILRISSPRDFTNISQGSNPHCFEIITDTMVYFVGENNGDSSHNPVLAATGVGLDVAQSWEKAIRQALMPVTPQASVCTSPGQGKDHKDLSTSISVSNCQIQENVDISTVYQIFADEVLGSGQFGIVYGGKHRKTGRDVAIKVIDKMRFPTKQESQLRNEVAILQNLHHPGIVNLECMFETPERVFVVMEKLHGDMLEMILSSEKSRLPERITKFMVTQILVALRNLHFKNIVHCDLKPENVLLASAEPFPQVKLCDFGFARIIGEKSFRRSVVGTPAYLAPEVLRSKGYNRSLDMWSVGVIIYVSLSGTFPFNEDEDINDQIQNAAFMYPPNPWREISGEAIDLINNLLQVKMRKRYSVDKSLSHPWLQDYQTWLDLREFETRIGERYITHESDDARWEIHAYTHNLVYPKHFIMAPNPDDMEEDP
Settings: at 1 µM

Structure (SMILES)	inhibition
c1ccc(COc2ccc(Nc3ncnc4ccc(-c5ccco5)cc34)cc2)cc1	1.43%
COC(=O)Nc1nc2ccc(S(=O)(=O)c3ccc(NC(=O)Nc4cc(C(F)(F)F)ccc4F)cc3)cc2[nH]1	5.1%
CN(C)CCOc1ccc(-c2nc(-c3ccncc3)c(-c3ccc4c(c3)CC/C4=N\O)[nH]2)cc1	5.44%
CS(=O)(=O)CCNCc1ccc(-c2ccc3ncnc(Nc4ccc(OCc5ccccc5)c(C(F)(F)F)c4)c3c2)o1	4.39%
COc1cc2ncn(-c3cc(OCc4ccccc4C(F)(F)F)c(C(=O)N(C)C)s3)c2cc1OC	-0.01%
CC(C)COC(=O)c1ccc2c(c1)/C(=C/Nc1ccc(S(N)(=O)=O)cc1)C(=O)N2	46.3%
CCc1nn2ncccc2c1-c1ccnc(NC2CC2)n1	2.57%
CN1CCC(n2cnc(-c3ccc(F)cc3)c2-c2ccnc(Nc3ccccc3)n2)CC1	43.5%
FC(F)(F)c1cccc(-c2nn3ncccc3c2-c2ccnc(Nc3ccc4c(c3)OCCO4)n2)c1	47.2%
COc1ccc2[nH]c3c4[nH]c5ccc(OC)cc5c4c4c(c3c2c1)C(=O)NC4=O	14.4%
CNC(=O)c1cccc(C#Cc2cncnc2Nc2ccc(OCc3cccc(F)c3)c(Cl)c2)c1	0.04%
COc1cc(N2CCN(C(C)C)CC2)ccc1Nc1nc(Nc2ccc(F)cc2C(N)=O)c2cc[nH]c2n1	79.8%
Fc1ccc(-c2cc(-c3c[nH]nc3-c3ccccn3)ccn2)cc1	20.5%
COc1cc2c(cc1Nc1nc(Nc3ccsc3C(N)=O)c3cc[nH]c3n1)N(C(=O)CN(C)C)CCC2(C)C	75.7%
Fc1ccc(-c2nn3ccccc3c2-c2ccncc2)cc1	4.89%
CCCN(CCS(C)(=O)=O)Cc1ccc(-c2ccc3ncnc(Nc4ccc(OCc5cccc(F)c5)c(Cl)c4)c3c2)o1	2.73%
COc1cc(/C=N/Nc2ncnc3[nH]ncc23)ccc1O	3.16%

Structure (SMILES)	inhibition
c1cc(-c2cnn3nc(N4CCOCC4)ccc23)nc(NC2CC2)n1	49.9%
CN1CCC(n2cnc(-c3ccc(F)cc3)c2-c2ccnc(N)n2)CC1	17.3%
Fc1ccc(-c2nn3ncccc3c2-c2ccnc(Nc3ccc4c(c3)OCCO4)n2)cc1	48.4%
COc1ccc(-c2oc3ncnc(N)c3c2-c2ccc(NC(=O)Nc3cc(C(F)(F)F)ccc3F)cc2)cc1	2.96%
CCN(CC)S(=O)(=O)c1ccc(OC)c(Nc2ncc(-c3ccccc3)o2)c1	0.06%
Cc1ccc(O)cc1Nc1ccnc2cc(-c3ccccn3)ccc12	18.9%
COc1ccc(-c2nn3ncccc3c2-c2ccnc(Nc3ccc4c(c3)OCCO4)n2)cc1	8.59%
COc1cccc(-n2ncc3c(N/N=C/c4ccc(F)cc4)ncnc32)c1	4.06%
CC1=C(C(=O)Nc2cc(Cl)c3[nH]ncc3c2)C(c2ccc(C(F)(F)F)cc2)CC(=O)N1 (stereo not drawn)	7.2%
COc1cccc(-c2c[nH]c3c(N/N=C/c4ccncc4)ncnc23)c1	5.38%
CC(C)(CO)CNC(=O)c1ccc2c(c1)/C(=N/Nc1ccc(S(N)(=O)=O)cc1)C(=O)N2	9.82%
NS(=O)(=O)c1ccc(N/N=C2\C(=O)Nc3ccc4ncccc4c32)cc1	51.4%
CCn1c(-c2nonc2N)nc2cnc(Oc3cccc(NC(=O)c4ccc(N(C)C)cc4)c3)cc21	2.97%
c1ccc(-c2nc3n(c2-c2ccc4c(c2)OCO4)CCC3)nc1	5.25%
NC(=O)c1sc(-n2cnc3ccc(C(F)(F)F)cc32)cc1OCc1ccccc1Br	3.94%
COc1ccc(-c2cc3c(N)ncnc3o2)cc1	-1.37%
N#Cc1c(NC(=O)c2ccc(F)cc2)sc2c1CCCC2	1.92%

Target: T2, cGMP-dependent protein kinase 1 (Homo sapiens) (UniProt Q13976)
T2 sequence (whole entry): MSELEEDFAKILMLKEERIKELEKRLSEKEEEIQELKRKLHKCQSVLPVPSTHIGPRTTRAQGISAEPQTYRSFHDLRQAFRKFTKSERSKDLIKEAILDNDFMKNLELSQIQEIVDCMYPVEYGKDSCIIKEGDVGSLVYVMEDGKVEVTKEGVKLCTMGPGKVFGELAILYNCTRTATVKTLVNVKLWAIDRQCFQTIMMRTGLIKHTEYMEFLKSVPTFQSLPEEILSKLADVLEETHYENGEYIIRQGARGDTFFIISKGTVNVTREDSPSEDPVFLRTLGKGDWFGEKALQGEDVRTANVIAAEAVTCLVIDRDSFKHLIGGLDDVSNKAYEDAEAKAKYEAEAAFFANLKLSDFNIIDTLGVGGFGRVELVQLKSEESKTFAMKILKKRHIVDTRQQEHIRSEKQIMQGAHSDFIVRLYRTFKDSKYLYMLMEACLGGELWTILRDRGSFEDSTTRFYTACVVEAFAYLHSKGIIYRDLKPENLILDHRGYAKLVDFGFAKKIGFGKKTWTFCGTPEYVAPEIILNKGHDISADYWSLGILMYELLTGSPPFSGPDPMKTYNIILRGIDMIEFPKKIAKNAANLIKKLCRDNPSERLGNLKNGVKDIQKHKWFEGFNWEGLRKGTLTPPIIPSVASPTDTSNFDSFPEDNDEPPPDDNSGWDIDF
Settings: at 0.1 µM

Structure (SMILES)	inhibition
c1ccc(COc2ccc(Nc3ncnc4ccc(-c5ccco5)cc34)cc2)cc1	-0.44%
COC(=O)Nc1nc2ccc(S(=O)(=O)c3ccc(NC(=O)Nc4cc(C(F)(F)F)ccc4F)cc3)cc2[nH]1	2.21%
CN(C)CCOc1ccc(-c2nc(-c3ccncc3)c(-c3ccc4c(c3)CC/C4=N\O)[nH]2)cc1	2.17%
CS(=O)(=O)CCNCc1ccc(-c2ccc3ncnc(Nc4ccc(OCc5ccccc5)c(C(F)(F)F)c4)c3c2)o1	2.93%
COc1cc2ncn(-c3cc(OCc4ccccc4C(F)(F)F)c(C(=O)N(C)C)s3)c2cc1OC	-0.43%
CC(C)COC(=O)c1ccc2c(c1)/C(=C/Nc1ccc(S(N)(=O)=O)cc1)C(=O)N2	4.93%
CCc1nn2ncccc2c1-c1ccnc(NC2CC2)n1	1.92%
CN1CCC(n2cnc(-c3ccc(F)cc3)c2-c2ccnc(Nc3ccccc3)n2)CC1	1.69%
FC(F)(F)c1cccc(-c2nn3ncccc3c2-c2ccnc(Nc3ccc4c(c3)OCCO4)n2)c1	0.41%
COc1ccc2[nH]c3c4[nH]c5ccc(OC)cc5c4c4c(c3c2c1)C(=O)NC4=O	6.13%
CNC(=O)c1cccc(C#Cc2cncnc2Nc2ccc(OCc3cccc(F)c3)c(Cl)c2)c1	-0.44%
COc1cc(N2CCN(C(C)C)CC2)ccc1Nc1nc(Nc2ccc(F)cc2C(N)=O)c2cc[nH]c2n1	11.5%
Fc1ccc(-c2cc(-c3c[nH]nc3-c3ccccn3)ccn2)cc1	1.49%
COc1cc2c(cc1Nc1nc(Nc3ccsc3C(N)=O)c3cc[nH]c3n1)N(C(=O)CN(C)C)CCC2(C)C	3.61%
Fc1ccc(-c2nn3ccccc3c2-c2ccncc2)cc1	3.89%
CCCN(CCS(C)(=O)=O)Cc1ccc(-c2ccc3ncnc(Nc4ccc(OCc5cccc(F)c5)c(Cl)c4)c3c2)o1	1.66%
COc1cc(/C=N/Nc2ncnc3[nH]ncc23)ccc1O	3.83%

Structure (SMILES)	inhibition
c1cc(-c2cnn3nc(N4CCOCC4)ccc23)nc(NC2CC2)n1	2.98%
CN1CCC(n2cnc(-c3ccc(F)cc3)c2-c2ccnc(N)n2)CC1	0.5%
Fc1ccc(-c2nn3ncccc3c2-c2ccnc(Nc3ccc4c(c3)OCCO4)n2)cc1	2.53%
COc1ccc(-c2oc3ncnc(N)c3c2-c2ccc(NC(=O)Nc3cc(C(F)(F)F)ccc3F)cc2)cc1	4.53%
CCN(CC)S(=O)(=O)c1ccc(OC)c(Nc2ncc(-c3ccccc3)o2)c1	0.75%
Cc1ccc(O)cc1Nc1ccnc2cc(-c3ccccn3)ccc12	3.58%
COc1ccc(-c2nn3ncccc3c2-c2ccnc(Nc3ccc4c(c3)OCCO4)n2)cc1	-0.47%
COc1cccc(-n2ncc3c(N/N=C/c4ccc(F)cc4)ncnc32)c1	1.9%
CC1=C(C(=O)Nc2cc(Cl)c3[nH]ncc3c2)C(c2ccc(C(F)(F)F)cc2)CC(=O)N1 (stereo not drawn)	27.6%
COc1cccc(-c2c[nH]c3c(N/N=C/c4ccncc4)ncnc23)c1	2.91%
CC(C)(CO)CNC(=O)c1ccc2c(c1)/C(=N/Nc1ccc(S(N)(=O)=O)cc1)C(=O)N2	0.66%
NS(=O)(=O)c1ccc(N/N=C2\C(=O)Nc3ccc4ncccc4c32)cc1	4.46%
CCn1c(-c2nonc2N)nc2cnc(Oc3cccc(NC(=O)c4ccc(N(C)C)cc4)c3)cc21	56.1%
c1ccc(-c2nc3n(c2-c2ccc4c(c2)OCO4)CCC3)nc1	2.47%
NC(=O)c1sc(-n2cnc3ccc(C(F)(F)F)cc32)cc1OCc1ccccc1Br	3.55%
COc1ccc(-c2cc3c(N)ncnc3o2)cc1	-0.46%
N#Cc1c(NC(=O)c2ccc(F)cc2)sc2c1CCCC2	0.21%
